The text below walks through data of PubChem BioAssay (Tox21).

Assay [1] is described as follows: qHTS assay to identify small molecule antagonists of the estrogen receptor alpha (ER-alpha) signaling pathway using the BG1 cell line in the presence of 0.1 nM 17-beta-estradiol - cell viability counter screen (AID 1259241). Further: nearly all actives have a fitted effect of over 40% in size. The gist of the method: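 Live-cell protease activity (CellTiter-Fluor fluorescence, 30 min) was read in the same wells after VM7Luc4E2 cells had been exposed to compounds with 0.1 nM 17beta-estradiol for 22 hr at 37C.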
In general terms: In qHTS, concentration-response curves come from the screen itself.

Assay [2] in a line: qHTS assay to identify small molecule antagonists of the androgen receptor (AR) signaling pathway using the MDA cell line in the presence of 0.5 nM R1881 - cell viability counter screen (AID 1259242). Further: nearly all actives have a fitted effect of over 45% in size. The gist of the method: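 Concentration-response screen of compounds for toxicity in MDA-kb2 reporter cells: 16 hr at 37C with 0.5 nM R1881, endpoint live-cell protease fluorescence measured in the reporter wells.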

In assay [3] the target is Androgen receptor (Homo sapiens) (UniProt P10275). The assay is described as follows: qHTS assay to identify small molecule antagonists of the androgen receptor (AR) signaling pathway using the MDA cell line in the presence of 0.5 nM R1881 (AID 1259243). Further: nearly all actives have a fitted effect of over 50% in size. Further: potency means the concentration at half of the fitted maximal effect. The gist of the method:
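With R1881 held at 0.5 nM (final), compound effects on MMTV-luciferase expression in MDA-kb2 cells were scored by luminescence after a 16 hr, 37C incubation.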

Assay [4] concerns the target Estrogen receptor (Homo sapiens) (UniProt P03372). The assay is described as follows: qHTS assay to identify small molecule antagonists of the estrogen receptor alpha (ER-alpha) signaling pathway using the BG1 cell line in the presence of 0.1 nM 17-beta-estradiol (AID 1259244). Further: nearly all actives have a fitted effect of over 50% in size. The gist of the method:
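Compounds were tested against 0.1 nM (final) 17beta-estradiol in VM7Luc4E2 cells, which express full-length ER-alpha and an ERE-luciferase reporter; luminescence was recorded following 22 h exposure.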

The nature of assay [5]: qHTS assay to identify small molecule phospholipidosis (PLD) inducers (AID 1259344; active means well fitted curve in the direction sought with a large enough effect; an effect the other way counts as inactive or inconclusive). The gist of the method: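 After 4 h attachment on collagen I, HepG2 cells were dosed with compound alongside LipidTOX Red, kept 24 h at 37 C, fixed, and imaged for lamellar phospholipid pits.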
Assay [6] is described as follows: qHTS assay to identify small molecule HDAC inhibitors (AID 1259364).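 Further: wild-type HCT-116 cells with endogenous class I/II HDAC activity; top concentration of the series differs between compounds; nearly all actives have a fitted effect of over 45% in size.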 The gist of the method:
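Screening used wild-type human colon HCT-116 cells incubated overnight, dosed with compounds for 2 hours, and assayed with a homogeneous luminogenic HDAC I/II reagent for 30 minutes at room temperature.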

Assay [7] is described as follows: qHTS assay to identify small molecule antagonists of the sonic hedgehog signaling (Shh) pathway - cell viability counter screen (AID 1259367). Further: nearly all actives have a fitted effect of over 55% in size. The gist of the method:
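Conditioned medium drove Shh signaling in 3T3 Gli1-Luc cells exposed to compounds at 37C and 5% CO2. Viability was determined from CellTiter-Fluor fluorescence, with reagent incubated 1 hr after 23 hr of treatment.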

A short description of assay [8]: qHTS assay to identify small molecule agonists of the sonic hedgehog signaling (Shh) pathway (AID 1259368; calls by dose curve;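 further: NIH/3T3-derived 3T3Gli1-Luc cells carrying a stable Gli1-driven firefly luciferase reporter; series mostly up to about 92 µM; nearly all actives have a fitted effect of over 15% in size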). The gist of the method: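 Hedgehog pathway agonism scored by increased firefly luciferase luminescence in 3T3Gli1-Luc cells treated 24 hr at 37 C; detection used a 30 min room-temperature reagent incubation.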
Assay [9] can be described thus: qHTS assay to identify small molecule antagonists of the sonic hedgehog signaling (Shh) pathway (AID 1259369; calls by dose curve; further: nearly all actives have a fitted effect of over 45% in size; further: potency means the concentration at half of the fitted maximal effect). The gist of the method: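 NIH/3T3 stable Gli1-Luc clone, 2,000 cells/well, 4hr settle; cpd + conditioned medium 24hr; Luc reagent 30min RT; luminescence.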
In assay [10] the target is Estrogen receptor beta (Homo sapiens) (UniProt Q92731). The assay is described as follows: qHTS assay to identify small molecule agonists of the estrogen receptor beta (ER-beta) signaling pathway (AID 1259377; active means well fitted activation curve with a large enough effect in the signal ratio in the repeat runs, not every such curve was filed as active; the % refers to the signal ratio). The gist of the method: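 Beta-lactamase reporter readout: fluorescence of LiveBLAzer B/G FRET substrate after 2 h at room temperature, following 16 h compound treatment of ER-beta-UAS-bla HEK293T cells at 37C in 2% charcoal-stripped FBS medium.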
Sequence of Estrogen receptor beta (Homo sapiens) (Q92731 whole entry, looked up): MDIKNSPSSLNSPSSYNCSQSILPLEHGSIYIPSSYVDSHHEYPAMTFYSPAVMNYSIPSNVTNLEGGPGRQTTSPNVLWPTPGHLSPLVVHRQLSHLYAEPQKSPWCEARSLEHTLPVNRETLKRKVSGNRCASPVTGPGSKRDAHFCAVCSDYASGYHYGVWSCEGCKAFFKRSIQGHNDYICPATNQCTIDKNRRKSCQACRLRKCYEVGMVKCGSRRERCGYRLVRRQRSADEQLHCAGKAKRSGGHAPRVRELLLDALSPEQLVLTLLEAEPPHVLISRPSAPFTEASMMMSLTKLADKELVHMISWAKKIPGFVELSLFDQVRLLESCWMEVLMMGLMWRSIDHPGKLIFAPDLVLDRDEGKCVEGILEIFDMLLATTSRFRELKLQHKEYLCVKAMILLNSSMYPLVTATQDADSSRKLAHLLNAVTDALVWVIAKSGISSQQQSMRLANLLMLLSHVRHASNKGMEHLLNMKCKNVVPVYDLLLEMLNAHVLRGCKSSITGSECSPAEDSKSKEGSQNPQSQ

Assay [11] has the same target. The assay is described as follows: qHTS assay to identify small molecule antagonists of the estrogen receptor beta (ER-beta) signaling pathway (AID 1259378; active means well fitted inhibition curve with a large enough effect in the signal ratio in the repeat runs, not every such curve was filed as active; the % refers to the signal ratio). The gist of the method: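 ER-beta-UAS-bla HEK293T (GripTite) cells in 2% charcoal-stripped FBS medium were preincubated 6 hr at 37C, dosed with compound, then stimulated with 1 nM E2 (final) for 16 hr; beta-lactamase reporter read by B/G FRET fluorescence after 2 hr substrate loading.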

Assay [12] can be described thus: qHTS assay to identify small molecule agonists of the androgen receptor (AR) signaling pathway in the presence of an antagonist - cell viability counter screen (AID 1259379).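 Further: MDA-kb2 human breast cancer cells carrying an MMTV luciferase reporter; series mostly up to about 92 µM; nearly all actives have a fitted effect of over 25% in size.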 The gist of the method: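 MDA-kb2 viability measured by CellTiter-Fluor fluorescence in the same wells as the luciferase signal; nilutamide 3.0uM final; 15-point compound titration; 16 hr at 37C.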

For assay [13], the target named is Androgen receptor (Homo sapiens) (UniProt P10275). Nature of the assay: qHTS assay to identify small molecule agonists of the androgen receptor (AR) signaling pathway in the presence of an antagonist (AID 1259381; calls by dose curve; further: nearly all actives have a fitted effect of over 15% in size). The gist of the method: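 Luminescent ONE-Glo read, 30min at room temperature, follows 16hr compound exposure (15 concentrations) of MDA-kb2 cells at 37C, 0% CO2, with nilutamide added at 3.0uM final.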
Sequence of Androgen receptor (Homo sapiens) (P10275 whole entry, looked up): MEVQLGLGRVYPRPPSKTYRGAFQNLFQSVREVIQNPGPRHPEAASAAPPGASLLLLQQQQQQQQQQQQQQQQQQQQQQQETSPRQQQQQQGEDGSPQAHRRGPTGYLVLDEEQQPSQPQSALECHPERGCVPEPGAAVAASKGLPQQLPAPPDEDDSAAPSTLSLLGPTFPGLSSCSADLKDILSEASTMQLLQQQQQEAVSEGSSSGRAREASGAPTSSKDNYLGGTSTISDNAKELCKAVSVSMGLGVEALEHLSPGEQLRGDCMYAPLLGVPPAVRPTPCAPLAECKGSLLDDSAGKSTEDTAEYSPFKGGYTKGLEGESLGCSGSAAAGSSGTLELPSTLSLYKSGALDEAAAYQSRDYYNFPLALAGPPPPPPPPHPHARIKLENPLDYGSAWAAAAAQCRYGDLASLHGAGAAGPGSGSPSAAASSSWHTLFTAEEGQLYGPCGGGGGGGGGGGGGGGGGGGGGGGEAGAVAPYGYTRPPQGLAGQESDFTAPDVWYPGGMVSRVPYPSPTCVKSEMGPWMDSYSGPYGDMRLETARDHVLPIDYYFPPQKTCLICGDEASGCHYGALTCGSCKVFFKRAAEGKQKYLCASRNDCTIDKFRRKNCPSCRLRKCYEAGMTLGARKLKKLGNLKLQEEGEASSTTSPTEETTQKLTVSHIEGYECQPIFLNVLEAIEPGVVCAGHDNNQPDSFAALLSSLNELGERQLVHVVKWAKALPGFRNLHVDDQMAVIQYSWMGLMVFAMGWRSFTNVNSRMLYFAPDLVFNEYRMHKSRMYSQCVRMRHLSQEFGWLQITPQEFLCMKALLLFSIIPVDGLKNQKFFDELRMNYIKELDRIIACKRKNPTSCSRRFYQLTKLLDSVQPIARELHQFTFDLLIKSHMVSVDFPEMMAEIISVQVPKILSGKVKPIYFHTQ

Assay [14] can be described thus: qHTS assay to identify small molecule antagonists of the estrogen receptor beta (ER-beta) signaling pathway - cell viability counter screen (AID 1259382). Further: series mostly up to about 92 µM; nearly all actives have a fitted effect of over 55% in size. The gist of the method:
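Readout: luminescence, CellTiter-Glo, same wells as bla assay. System: ER-beta-UAS-bla GripTite HEK293T, 2% charcoal-stripped FBS. Exposure: compounds plus 1nM 17-beta-estradiol, 16 hr, 37C.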

In assay [15] the target is Estrogen receptor (Homo sapiens) (UniProt P03372). The assay is described as follows: qHTS assay to identify small molecule agonists of the estrogen receptor alpha (ER-alpha) signaling pathway in the presence of an antagonist (AID 1259383; calls by dose curve; further: top concentration of the series differs between compounds; nearly all actives have a fitted effect of over 15% in size). The gist of the method:
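Quantitative HTS confirmation: compounds titrated at 15 concentrations onto estrogen-deprived VM7Luc4E2 cells carrying a four-ERE luciferase construct, with ICI-182,780 present at 10.0nM final. Signal is luminescence after 22hr exposure.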

Assay [16] in a line: qHTS assay to identify small molecule agonists or antagonists of the thyroid stimulating hormone receptor (TSHR) signaling pathway - wild type cell line counter screen (AID 1259384; calls by dose curve). The gist of the method: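 Wild-type HEK293 cells were plated 18 h at 37 C/5% CO2, pin-dosed with compound plus Ro20-1724 medium, held 30 min at room temperature, then given cAMP-d2 and anti-cAMP-cryptate; fluorescence was read after 1 h. Fifteen concentrations, triplicate.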

For assay [17], the target named is Thyrotropin receptor (Homo sapiens) (UniProt P16473). The assay is described as follows: qHTS assay to identify small molecule antagonists of the thyroid stimulating hormone receptor (TSHR) signaling pathway (AID 1259385; calls by dose curve; further: nearly all actives have a fitted effect of over 20% in size). The gist of the method:
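TSHR-HEK293 cells were plated and held 18 h at 37C/5% CO2, then given compound plus Ro20-1724 and stimulated with TSH at 1.5 ng/mL final. After 30 min at room temperature, cAMP was detected with cAMP-d2/anti-cAMP-cryptate (1 h) by fluorescence.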

The nature of assay [18]: qHTS assay to identify small molecule HDAC inhibitors - cell viability counter screen (AID 1259365). Further: series mostly up to about 92 µM; nearly all actives have a fitted effect of over 50% in size. The gist of the method: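 HCT-116 (wild type), 1,500 cells/well, overnight 37C/5% CO2; compound in DMSO 2hr; CellTiter-Glo 30min RT; luminescence read.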
Assay [19] is described as follows: qHTS assay to identify small molecule agonists of the estrogen receptor beta (ER-beta) signaling pathway - cell viability counter screen (AID 1259380). Further: nearly all actives have a fitted effect of over 30% in size. The gist of the method:
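Measured: luminescence from CellTiter-Glo after 30 min at room temperature, added to wells already read for the LiveBLAzer FRET reporter (2 hr substrate); ER-beta-UAS-bla HEK293T cells had 16 hr compound treatment at 37C, 5% CO2.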

A short description of assay [20]: qHTS assay to identify small molecule agonists of the sonic hedgehog signaling (Shh) pathway - cell viability counter screen (AID 1259366). Further: nearly all actives have a fitted effect of over 50% in size. The gist of the method:
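CellTiter-Fluor fluorescence read-out, 1 hr at 37C, added after 23hr compound exposure. Cells: 3T3 Gli1-Luc, an NIH/3T3 clone with stably integrated Gli1-Luc reporter, plated 4hr before compound.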

Several values for one entry are separate records, joined by “and”; a condition that tells them apart may be missing. Identical values can stand only once. Inconclusive results are not listed. Activity calls are given as the source filed them. Unless noted, the call rests on the fitted dose curve; in most records, active means well fitted curve in the direction sought with a large enough effect in the repeat runs; inconclusive means weak or mixed curves; inactive means no such curve, though single readings can be large; an effect the other way counts as inactive or inconclusive.

Sequence of Thyrotropin receptor (Homo sapiens) (P16473 whole entry, looked up): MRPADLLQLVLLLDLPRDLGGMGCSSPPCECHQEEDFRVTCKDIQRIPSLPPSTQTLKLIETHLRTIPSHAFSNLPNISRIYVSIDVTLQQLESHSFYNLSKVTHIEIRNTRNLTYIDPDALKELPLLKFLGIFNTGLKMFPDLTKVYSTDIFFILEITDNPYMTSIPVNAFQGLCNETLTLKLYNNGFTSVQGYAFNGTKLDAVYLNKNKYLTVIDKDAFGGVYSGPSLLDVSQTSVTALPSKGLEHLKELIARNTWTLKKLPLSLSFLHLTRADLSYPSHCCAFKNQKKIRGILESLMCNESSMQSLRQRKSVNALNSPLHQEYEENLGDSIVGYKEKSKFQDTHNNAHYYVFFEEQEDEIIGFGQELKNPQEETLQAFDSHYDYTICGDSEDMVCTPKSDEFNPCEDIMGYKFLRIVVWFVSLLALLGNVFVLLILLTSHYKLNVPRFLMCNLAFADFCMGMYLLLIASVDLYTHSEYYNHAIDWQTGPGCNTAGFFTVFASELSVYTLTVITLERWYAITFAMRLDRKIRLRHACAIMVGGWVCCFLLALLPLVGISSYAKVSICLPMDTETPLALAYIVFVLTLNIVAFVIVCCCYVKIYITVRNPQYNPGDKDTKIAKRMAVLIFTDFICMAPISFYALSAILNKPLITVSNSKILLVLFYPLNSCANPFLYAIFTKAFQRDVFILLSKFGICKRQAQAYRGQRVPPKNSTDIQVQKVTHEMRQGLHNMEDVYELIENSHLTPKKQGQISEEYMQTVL
Sequence of Estrogen receptor (Homo sapiens) (P03372 whole entry, looked up): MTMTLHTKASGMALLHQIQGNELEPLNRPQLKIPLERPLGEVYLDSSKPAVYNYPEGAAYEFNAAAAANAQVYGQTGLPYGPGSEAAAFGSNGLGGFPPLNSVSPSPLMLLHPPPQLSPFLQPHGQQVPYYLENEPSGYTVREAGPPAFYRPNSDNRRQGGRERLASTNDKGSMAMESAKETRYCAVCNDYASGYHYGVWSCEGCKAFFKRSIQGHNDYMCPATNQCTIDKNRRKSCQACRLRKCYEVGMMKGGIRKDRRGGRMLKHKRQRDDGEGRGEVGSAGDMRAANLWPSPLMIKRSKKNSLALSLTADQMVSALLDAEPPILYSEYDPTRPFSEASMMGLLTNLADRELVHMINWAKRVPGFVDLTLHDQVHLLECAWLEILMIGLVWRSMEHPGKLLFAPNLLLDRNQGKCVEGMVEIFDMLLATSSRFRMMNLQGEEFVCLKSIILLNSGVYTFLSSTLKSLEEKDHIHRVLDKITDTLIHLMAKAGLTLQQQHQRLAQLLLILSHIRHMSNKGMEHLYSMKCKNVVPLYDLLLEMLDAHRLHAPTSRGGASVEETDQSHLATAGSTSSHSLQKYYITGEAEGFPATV

For `CC(=O)Oc1ccccc1C(=O)O`, the Potency entry in assay [1], in assay [2], in assay [3], in assay [4], in [5] and in assay [6] was “inactive” in each case. Further, the Potency result in [7], in assay [9], in [11], in assay [12], in assay [14] and in [15] was “inactive” throughout. The Potency entry in [16] was “inactive”. Besides, the call in assay [8], in [10], in [13] and in assay [17] was inactive.
Regarding `COc1ccc(C(=O)c2ccccc2)c(O)c1`, the Potency entry in assay [1], in [2], in [4], in assay [5], in assay [6] and in [7] was “inactive” each time. Further, the Potency entry in [11], in assay [12], in assay [14], in assay [15] and in assay [16] was “inactive” throughout. Moreover, in [3], the Potency is 15.1 µM (active) and 27.3 µM (active) and 21.1 µM (active). Further, the result in assay [18], in assay [8], in assay [10], in assay [13] and in assay [17] was inactive.
As to `CCCCCCCCOc1ccc(C(=O)c2ccccc2)c(O)c1`, the Potency entry in assay [1], in assay [2], in assay [4], in assay [5], in [6] and in assay [7] was “inactive” each time. The Potency result in assay [9], in assay [12], in assay [19], in assay [14], in [15] and in assay [16] was “inactive” in each case. Further, the result in [18] and in assay [8] was inactive.
For `CC(=O)c1ccc(S(=O)(=O)NC(=O)NC2CCCCC2)cc1`, the Potency entry in assay [1], in assay [2], in assay [3], in [4], in assay [5] and in assay [6] was “inactive” throughout. The Potency result in assay [20], in assay [7], in assay [9], in assay [11], in [12] and in assay [14] was “inactive” in each case. For the same compound, the Potency entry in assay [15] and in assay [16] was “inactive” in each case. The compound was classed as inactive in assay [18], in assay [8], in assay [10] and in [13].
On to `CN/C(=C\[N+](=O)[O-])NCCSCc1ccc(CN(C)C)o1`, for which the Potency result in assay [1], in assay [2], in assay [4], in assay [5], in [6] and in assay [7] was “inactive” in each case. Besides, the Potency result in [9], in [11], in [12], in assay [19], in assay [14] and in assay [15] was “inactive” throughout. Also, in assay [16], the Potency entry was “inactive”. In addition, the call in assay [18], in [8], in assay [10] and in [17] was inactive.
With `COc1ccc(O)cc1`, the Potency entry in assay [1], in assay [2], in [3], in assay [5], in [6] and in assay [20] was “inactive” each time. Further, the Potency result in [7], in assay [11], in [12], in assay [19], in assay [14] and in [16] was “inactive” each time. The outcome in assay [18], in assay [8], in assay [10] and in assay [13] was inactive. Further, the Potency in assay [9] was 21.7 µM (active).
